An excerpt weighted towards active compounds, which were near 19% of everything screened.
HepG2 viability: HepG2 cytotoxicity, counter-screen for TGF-b inhibitors; HepG2 CAGA-GFP viability, ATP luminescence, 18 h; Potency, µM (doses to about 46.1 µM), without a hit: at the top dose activity change, negative = cytotoxicity, actives largely listed as cytotoxic; 410,000 compounds, 0.76% hits; AID 588856; further: potency means the concentration at half of the fitted maximal effect
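HepG2 CAGA-GFP cells (1000/well, DMEM with 1% FBS) received compound, then TGF-beta at 500 pg/mL final, and were incubated 18 hours at 37 degrees C. Viability was read by CellTiter-Glo luminescence. Media-only wells were set as complete cell-killing and DMSO as no toxicity.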
TDP1 block: inhibitors of human tyrosyl-DNA phosphodiesterase TDP1; 350,000 compounds, 0.28% hits; recombinant TDP1, AlphaScreen DNA substrate cleavage; Potency, µM (top dose mostly 130 µM), for the others: at the highest dose activity change, negative = inhibition, usual class: inhibitors; further: potency means the concentration at half of the fitted maximal effect; on the % scale 0 is the no-effect control and ±100 the full control effect; nearly all actives have a fitted effect of over 40% in size
Target sequence (Q9NUW8 whole entry, looked up): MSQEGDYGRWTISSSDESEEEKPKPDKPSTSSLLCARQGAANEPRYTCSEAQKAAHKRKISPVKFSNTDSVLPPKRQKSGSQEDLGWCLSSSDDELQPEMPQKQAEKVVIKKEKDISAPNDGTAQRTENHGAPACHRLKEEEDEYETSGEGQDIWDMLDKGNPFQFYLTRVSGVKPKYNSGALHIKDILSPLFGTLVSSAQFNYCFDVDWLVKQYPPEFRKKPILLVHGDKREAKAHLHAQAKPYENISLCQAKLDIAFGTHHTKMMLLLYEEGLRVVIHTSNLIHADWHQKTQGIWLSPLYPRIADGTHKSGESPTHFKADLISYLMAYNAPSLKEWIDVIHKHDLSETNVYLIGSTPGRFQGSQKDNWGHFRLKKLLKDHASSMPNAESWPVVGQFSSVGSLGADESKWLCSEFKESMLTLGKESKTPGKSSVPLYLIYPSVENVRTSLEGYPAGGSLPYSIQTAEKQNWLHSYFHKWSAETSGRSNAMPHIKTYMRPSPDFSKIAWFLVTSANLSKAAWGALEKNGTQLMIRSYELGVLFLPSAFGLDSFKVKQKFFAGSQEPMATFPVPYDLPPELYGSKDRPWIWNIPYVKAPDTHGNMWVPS
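AlphaScreen read-out: signal falls as enzyme removes the 3' tyrosine-FITC from a 5'-biotinylated DNA oligo (15 nM, 5 min, RT). Enzyme was E. coli-made recombinant Tdp1 at 1 nM, exposed to compound for 15 min beforehand; beads 10 ug/ml, 10 min.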
IL1B secr inh: inhibitors of inflammasome signaling (IL-1 beta secretion). THP-1 LPS/ATP IL-1B secretion, AlphaLISA, 16 h; stronger effect = lower value. activity change, % at 57.5 µM. 360,000 compounds, 4.7% hits. AID 743279; in the data active means activity change below about -50%; inconclusive means mostly about -30% to -49%; further: on the % scale 0 is the no-effect control and ±100 the full control effect
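THP-1 cells pretreated 1 hr with compounds (up to 57.5 uM final), then stimulated with LPS (250 ng/mL final) plus ATP (1.25 mM final); secreted IL-1B measured by AlphaLISA after 16 hr, decreased signal indicating inhibition.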
DT40 TDP1 CPT: growth inhibition of DT40 Tdp1-/-;hTDP1 cells with camptothecin (screen for TDP1 inhibitors); 420,000 compounds, 12% hits; Potency, µM (doses to about 46.2 µM), inactives show at the top dose activity change, negative = growth inhibition, actives largely listed as inhibitors; chicken DT40 Tdp1-/-;hTDP1 cells + 20 nM CPT, ATP luminescence, 48 h; AID 686979; further: potency means the concentration at half of the fitted maximal effect; on the % scale 0 is the no-effect control and ±100 the full control effect; nearly all actives have a fitted effect of over 55% in size
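Chicken DT40 Tdp1-/- cells complemented with human TDP1, 400 cells/well, exposed to compounds plus 20 nM camptothecin for at least 48 h at 37 C; viability read as ATP content by CellTiter-Glo luminescence.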
DT40 TDP1 no CPT: qHTS for Inhibitors of human tyrosyl-DNA phosphodiesterase 1 (TDP1): qHTS in cells in absence of CPT; DT40 Tdp1-/- hTDP1 cells, no CPT, ATP luminescence, 48 h; Potency, µM (series often up to 46.2 µM), for the others: at the top dose activity change, negative = growth inhibition, hits mostly inhibitors; 420,000 compounds, 15% hits; AID 686978, 2013; further: potency means the concentration at half of the fitted maximal effect; on the % scale 0 is the no-effect control and ±100 the full control effect; nearly all actives have a fitted effect of over 55% in size
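Stably hTDP1-transfected Tdp1-null chicken DT40 cells were treated with library compounds minus camptothecin and grown for at least 48 hr at 37 °C, after which cellular ATP was quantified by luminescence.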
TGFb inhibitor: TGF-b pathway inhibition | HepG2 CAGA-GFP TGF-b/SMAD3 reporter, GFP fluorescence, 18 h; TGF-beta stimulated, 500 pg/mL final | Potency, µM (titrated, usually from 46.1 µM), inactives show top-dose activity, negative = inhibition, usual class: inhibitors | 410,000 compounds, 1.2% hits | AID 588855; further: potency means the concentration at half of the fitted maximal effect; on the % scale 0 is the no-effect control and ±100 the full control effect; nearly all actives have a fitted effect of over 65% in size
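Per well, imaged GFP fluorescence of HEPG2 CAGA-GFP cells gives the signal; cells get compound, then TGF-beta (500 pg/mL final), 18 h at 37 degrees C; %Activity versus -TGF-beta and +DMSO controls.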
* hit, by the source's call; ? = inconclusive; nt = not tested or not shown; ! = a repeat was not active; [ ] = another dose, or the depositor's remark. Unless noted, the call rests on the fitted dose curve; in most records, active means well fitted curve in the direction sought with a large enough effect; inconclusive means small, poorly fitted or top-dose-only effect, or another doubt; inactive means no such curve, though single readings can be large; an effect the other way counts as inactive or inconclusive.

SMILES	HepG2 viability	TDP1 block	IL1B secr inh	DT40 TDP1 CPT	DT40 TDP1 no CPT	TGFb inhibitor
Cc1ccc(S(=O)(=O)Nc2ccc(Cl)cc2O)cc1	nt	nt	-21	?	?	nt
CCNc1ncc2nc(-c3cccs3)c(=O)n(-c3ccccc3)c2n1	nt	nt	nt	-18%	-6%	nt
CCOc1ccccc1N1CCN(Cc2cnc(-c3ccccc3)[nH]2)CC1	-41%	nt	?	?	23µM*	4%
O=C(C[n+]1cccc2ccccc21)c1ccc(NC(=O)c2ccccc2)cc1	-2%	0%	0	8.2µM*	6.5µM*	15%
CCN(CC)C(=O)c1sc2c(c1C)c(=O)n(-c1ccc(C)c(C)c1)c(=O)n2CC(=O)Nc1ccc(F)cc1	-58%	-10%	nt	-27%	?	-1%
O=S(=O)(Nc1cccc(F)c1)c1ccc2[nH]c3c(c2c1)CCCCC3	-101%	6%	nt	21µM*	?	?
COc1ccc(-c2nn(-c3ccc(C)cc3)c3c2cnc2ccc(C)cc23)cc1OC	-6%	-2%	nt	2%	0%	-31%
CCOc1ccccc1OCc1nn2c(COc3ccccc3)nnc2s1	-4%	5%	-5	16µM*	13µM*	24%
CN(C)CCCn1c(SCC(=O)N2c3ccccc3Sc3ccccc32)nc2ccccc2c1=O	10µM*	5%	-102*	?	23µM*	-21%
COc1cccc(NC(=O)Cn2c(=O)n(CCC(=O)NCc3ccccc3OC)c(=O)c3ccccc32)c1	-21%	-4%	nt	26µM*	?	?
CC1(C)CC2CC(C)(CN2C(=S)Nc2ccccc2)C1 (configuration not stated)	1%	2%	2	?	?	-28%
O=C(Nc1cccs1)Nc1ccc(Br)cc1F	-36%	-3%	nt	?	21µM*	11µM*
O=C(Cc1ccccc1)Nc1nc2ccc(Cl)cc2c2nc(-c3ccco3)nn12	nt	6%	nt	-5%	-27%	nt
COc1ccc(-c2onc(C)c2C)cc1S(=O)(=O)N1c2ccccc2CC1C (configuration not stated)	-23%	3%	nt	23µM*	?	?
CCOc1ccc(CSC(=N)N)cc1Cl	-35%	nt	-52*	15µM*	12µM*	?
COc1ccccc1CNC(=O)CCC1N=C2c3ccccc3N=C(SCC(=O)NCCc3ccccc3)N2C1=O (configuration not stated)	-18%	2%	nt	-25%	-28%	-4%
CC1CCC2C(=O)N3C(CCC(C)[C@H]3c3cccc(N4CCCC4=O)c3)C(=O)N2C1c1cccc(N2CCCC2=O)c1 (some centres not stated)	nt	7%[21 µM]	nt	nt	nt	nt
O=C(c1cc2nc(-c3ccc(F)cc3)cc(C(F)(F)F)n2n1)N1CCCC1	nt	5%	nt	nt	nt	nt
COc1ccc(CCNC(=O)Nc2ccccc2[N+](=O)[O-])cc1	0%	4%	8	4%	?	16%
CCOC(=O)c1c(NC(=O)CSc2nnc(-c3ccccc3C)n2C)sc(C(C)=O)c1C	-20%	4%	?	18µM*	12µM*	-21%
Cc1cccc(-n2c(C)cc(/C=C3/C(=N)N4C(c5ccccc5)=CSC4=NC3=O)c2C)c1	-17%	8%	16	?	21µM*	-28%
CC(C)N1CCN(CCCc2ccccc2)CC1CCO (configuration not stated)	-37%	nt	-4	3%	9%	1%
O=[N+]([O-])c1ccc(NS(=O)(=O)N2CCOCC2)cc1	4%	1%	13	3%	-3%	4%
COC(=O)c1ccccc1NC(=O)CN1C(=O)COc2ccc(Cl)cc21	-28%	-1%	nt	-21%	?	-24%
CN(C(=O)c1ccc(COc2ccccc2Br)o1)c1ccccc1	-3%	3%	0	-21%	-6%	-5%
SMILES	HepG2 viability	TDP1 block	IL1B secr inh	DT40 TDP1 CPT	DT40 TDP1 no CPT	TGFb inhibitor
FC(F)(F)c1cccc(N2CCN(C(=S)NC3CCCCC3)CC2)c1	-26%	3%	7	?	23µM*	?
CCc1ccc(NC(=O)c2cc(CN3CCOCC3)on2)cc1	-3%	7%	nt	-18%	?	7%
CC(=O)/C(=N/Nc1ccccc1C)N1CCOCC1	-8%	8%	14	8.2µM*	21µM*	-5%
COc1cccc(C2C=C(c3ccc(C)c(C)c3)Nc3nnnn32)c1OC (configuration not stated)	-21%	4%	nt	5.2µM*	3.7µM*	-2%
CCOC(=O)c1sc(NC(=O)C2CCCCC2)nc1C	-23%	nt	?	2%	?	-3%
COc1ccc(-c2cc(-c3ccccc3)c(C#N)c(S(C)(=O)=O)n2)cc1	-10%	-2%	-96*	?	?	-3%
COc1ccc(/C=C(\C#N)C(=O)NCc2ccccc2)cc1O	-10%	-1%[0.0935 µM]	-86*	-29%	-29%	-1%
COc1cc(Cl)c(C)cc1N1C(=O)CN(Cc2ccccc2)C1=S	-27%	nt	-9	-27%	?	-26%
CC(c1nc2ccccc2n1Cc1ccccc1)n1c(-c2cnccn2)nc2ccccc21 (configuration not stated)	nt	nt	24	15µM*	21µM*	nt
CCc1cc2c(s1)c1cnn(Cc3ccccc3F)c(=O)c1n2C	nt	-1%	nt	nt	nt	nt
CCN(CC)S(=O)(=O)c1ccc(N2CCOCC2)c(NC(=O)c2ccc3ccccc3c2)c1	-11%	2%	8	?	21µM*	-27%
Cc1cc2c(cc1C)N[C@]1(C[C@H]3CCCC(=O)N4CC[C@@H](C1)[C@@H]34)C(=NC(C)(C)CC(C)(C)C)N2	10µM*!	nt	41	18µM*	11µM*	?
Cc1ccc(-c2csc(NC(=O)CSc3nc4ccccc4c(=O)n3CCCN(C)C)n2)cc1	-103%	8%	-97*	10µM*	15µM*	?
O=C(NCCOc1ccccc1)c1cc(S(=O)(=O)N2CCOCC2)ccc1F	-17%	1%	0	?	-30%	-4%
CCOc1ccc(C(=O)NCC(=O)Nc2cc(C)ccn2)cc1OCC	25%	0%	?	2%	24%	-1%
Nc1ccn(C2CCCO2)c(=O)n1 (configuration not stated)	-7%	nt	0	12%	0%	-5%
O=C(NCCc1ccccc1)/C(=C/c1ccco1)c1ccccc1	-11%	4%	-9	26µM*	?	-4%
